About 15 (1%) of roughly 1,200 compounds were called active. Entries that show only a call come without a potency. Roughly 7% stayed inconclusive and do not appear here. The call rests on the fitted dose curve; in most records, active means well fitted activation curve with a large enough effect; inconclusive means small, poorly fitted or top-dose-only effect; inactive means flat fitted curve, though single readings scatter. The full list was thinned out, with actives kept by preference.
target: Beta-2 adrenergic receptor (Homo sapiens) (UniProt P07550); test: qHTS assay of beta-arrestin-biased ligands of beta2-adrenergic receptor: Hit Validation; settings: cell-based beta-arrestin recruitment to beta2AR; Potency: activation; series mostly up to 46.1 µM
Text: The concept of biased agonism is an emerging concept of molecular pharmacology which proposes that seven transmembrane receptors (7TMRs) or G protein-coupled receptors (GPCRs), exist in multiple signaling conformations and complexes and that ligands (either agonists or antagonists) can induce signaling biased responses for distinct signal transduction cascades.
Furthermore, accumulating evidence over the last decade has drawn attention to a novel function of beta-arrestins as signal transducers that scaffold various signaling molecules upon activation of 7TMRs. […] This beta-arrestin-biased signaling presumably leads to distinct physiological outcomes from those by G protein activation.
Additionally, the active receptor conformations which […] on this beta-arrestin signaling are likely different from those activating G protein signaling
The goal of this screening project will be to discover and optimize novel beta-arrestin-biased ligands for beta2-AR signaling. A luminescent cell-based assay for beta2-AR-mediated agonism, known as the Tango assay, has been validated in which ligand binding of a recombinant beta2-AR and subsequent recruitment of a recombinant beta-arrestin lead to the release of the transcriptional activator tTA, which upregulates transcription of a tTA-responsive luciferase gene.
NIH Molecular Libraries Probe Production Network [MLPCN]
NIH Chemical Genomics Center [NCGC]
PI: Bryan Roth (UNC) and Bob Lefkowitz (Duke)
NCGC Assay Protocol Summary:
Tango cells were dispensed into white, solid, tissue-culture-treated 1536-well plates at 1500 cells/well in DMEM, containing 1% fetal bovine serum (FBS). Then, 23 nL of compounds or DMSO were delivered to each well using a pin tool. Plates were incubated at 37 degrees C, 5% CO2 for 18 hr. Then 2.5 uL luminescent substrate mix (in-house prepared: 150 mM Tris-Cl, pH 7.6, 3 mM MgCl2, 1% Triton X-100, 5 mM DTT, 0.5 mM CoA, 0.15 mM ATP, 0.44 mM D-luciferin, final concentrations) was added to each well. Plates were then incubated for 15 minutes at room temperature, and subsequently measured on a ViewLux plate reader for luminescent signal using a clear filter with a 10 second exposure and 2x binning. The %Activity was determined from the corrected luminescence values.
Concentration-response curves were fitted to the signals arising from the resulting luminescence. The concentration-effect curves were then classified based on curve quality (r2), response magnitude and degree of measured activity, and compounds were subsequently categorized based on their curve class.
Keywords: biased agonism, beta2-AR, beta-arrestin, GPCR, 7TMR, Tango, luminescence, MLSMR, MLPCN, NIH Roadmap, qHTS, NCGC
Potency means the concentration at half of the fitted maximal effect.

Beta-2 adrenergic receptor (Homo sapiens), sequence (P07550 whole entry, looked up): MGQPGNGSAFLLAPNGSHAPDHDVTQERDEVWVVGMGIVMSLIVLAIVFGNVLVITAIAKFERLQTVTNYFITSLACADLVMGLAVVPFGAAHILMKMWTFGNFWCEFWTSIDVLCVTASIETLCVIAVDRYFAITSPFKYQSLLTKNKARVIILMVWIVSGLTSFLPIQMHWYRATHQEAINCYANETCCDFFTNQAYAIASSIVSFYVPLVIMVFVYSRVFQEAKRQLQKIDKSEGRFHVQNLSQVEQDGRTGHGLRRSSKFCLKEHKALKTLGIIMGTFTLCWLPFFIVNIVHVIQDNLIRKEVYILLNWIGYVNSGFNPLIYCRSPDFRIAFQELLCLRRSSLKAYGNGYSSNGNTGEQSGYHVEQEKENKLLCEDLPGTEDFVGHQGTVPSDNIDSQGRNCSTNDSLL

Structure (SMILES)	Potency
CNc1cc(C)nc(-n2nc(C)cc2C)n1	inactive
COc1ccc(OCCCC(=O)Nc2nc(-c3ccccn3)cs2)cc1	inactive
FC(F)(F)c1cnc(N2CCSCC2)c(Cl)c1	inactive
Cc1cc(C)n(-c2nc(NC(C)C)nc(NC(C)C)n2)n1	inactive
Cc1ccccc1OCC(=O)N/N=C/c1sc(=O)n(Cc2cccc(C(=O)O)c2)c1Cl	inactive
FC(F)(F)c1cc(Nc2ccccc2)nc(-c2ccccn2)n1	inactive
COc1ccc(C2=NN(C(=O)/C=C/c3ccccc3)C(c3ccccc3)C2)c(OC(C)=O)c1 (centres undefined)	inactive
O=c1[nH]c(CSc2ccccn2)nc2c1cnn2-c1ccccc1	inactive
CN(Cc1ccccc1)C(=O)CN1C(=O)c2ccccc2C1=O	inactive
CS(=O)(=O)Nc1ccc(-c2cn3cccnc3n2)cc1	inactive
Cc1nc(COC(=O)c2ccc(S(=O)(=O)N3CCCC3)cc2)cs1	inactive
Cc1ccc(CN2CCSCC2)c(C)c1	inactive
CC1S/C(=N/N=C2CCCCC2)NC1=O (centres undefined)	inactive
Cc1cc(/C=N/NC(N)=S)c(C)n1-c1ccc(Br)cc1	inactive
COc1ccc(NC(=S)Nc2ccccn2)c(OC)c1	inactive
O=C(N/N=C/c1cccs1)c1cncc(Br)c1	inactive
O=C(CSc1cccc[n+]1[O-])c1cc2ccccc2o1	inactive
Cc1nn(-c2ccccc2)c(C)c1/C=N/NC(=O)CSc1nnc(SCc2ccccc2Cl)s1	inactive
CCOC(=O)N1CCN(Cc2c(F)cccc2F)CC1	inactive
CCC(Sc1nc2ccsc2c(=O)n1-c1ccc(Cl)c(C)c1)C(=O)NCc1ccco1 (centres undefined)	inactive
Cc1cccc(N=C2NC(=O)/C(=C/c3cccs3)S2)c1	inactive
O=C(CNCc1ccccc1Cl)Nc1ccc2c(c1)OCCO2	inactive
CCN1CCN(C(=S)NC(=O)c2cccc(Br)c2)CC1	inactive
CCOc1cccc(N)c1	inactive
COc1ccc(N(CC(=O)N2CCCC2)S(C)(=O)=O)cc1	inactive

Structure (SMILES)	Potency
CCN(CC)CCCNC(=O)CCC(=O)NNc1nc2ccccc2c2nc(C)nn12	inactive
O=C(Nc1cnccn1)c1ccc(Cl)cc1	inactive
O=C(OCC1CC(c2ccccc2)=NO1)c1ccco1 (centres undefined)	inactive
COc1ccc(-c2cn3cccnc3n2)cc1F	inactive
O=C(CNc1cccc(Cl)c1)c1ccc(Br)cc1	inactive
Clc1cccc(Cl)c1C1Nc2cccc3cccc(c23)N1	inactive
CCCn1c(-c2ccc(F)cc2)n[nH]c1=S	inactive
CCOC(=O)C(Sc1cc(-c2ccccc2)nc2ncnn12)C(C)=O (centres undefined)	inactive
CCOC(=O)c1c(C)[nH]c(N=Nc2ccc(C)cc2C)c1C	inactive
CCOC(=O)c1sc(NC(=O)CSc2nnc(C(C)C)n2C)nc1C	inactive
CCC1(C)Cc2ccccc2C(=S)N1 (centres undefined)	inactive
Cc1nc(C)c(CC(=O)N/N=C/c2ccc(O)cc2)c(=O)[nH]1	inactive
Cc1ccc2c(c1)C(=O)N1[C@H]3c4ccccc4OC[C@@H]3[C@H](c3ccccc3)[C@]1(C)C(=O)N2	inactive
O=C(NCCOc1cccnc1)C1CCC(=O)N(Cc2ccccc2F)C1 (centres undefined)	inactive
Cc1cccnc1NC(=S)Nc1ccc(Br)cc1Cl	inactive
C/C(=N\NC(=S)NCCc1ccccc1)c1ccc(Cl)cc1Cl	inactive
CCOc1ccc(N(CC(=O)Nc2cccnc2)S(=O)(=O)c2ccc(C)cc2)cc1	inactive
COc1ccc(C(=O)C2CCCN(Cc3cnc(N4CCCC4)s3)C2)cc1OC (centres undefined)	inactive
CCNC(=S)NNc1nncc2ccccc12	inactive
CN(C)NC(=S)Nc1ccc(Cl)cc1	inactive
C/C(CS(=O)(=O)c1ccc(Cl)c(Cl)c1)=N/NC(N)=S	inactive
COc1ccc(CNc2nc(SCC(=O)NCc3ccco3)nc3ccccc23)cc1	inactive
COc1ccc(CN2CCCC(C(=O)c3ccc(Cl)cc3)C2)cc1Cn1cccn1 (centres undefined)	inactive
COc1ccc2nc(NC(=S)N(C)C)sc2c1	inactive
C=C(C)c1cccc(C(C)(C)NC(=O)NC(c2ccccc2)c2ccc(OC)cc2)c1 (centres undefined)	inactive

Structure (SMILES)	Potency
NC(=S)n1[nH]c(-c2ccc([N+](=O)[O-])cc2)c(N=Nc2cccc([N+](=O)[O-])c2)c1=O	inactive
CC(C)NS(=O)(=O)c1ccc(NC(=O)C(C)Oc2ccc(C(=O)c3ccccc3)cc2)cc1 (centres undefined)	inactive
COC(=O)CSc1ccc2nnc(-c3ccc(OC)c(OC)c3)n2n1	inactive
O=C(NC(=S)N1CCCCCC1)c1ccccc1Cl	inactive
O=C(O)CCC(=O)N1N=C(c2ccccc2)CC1c1ccc2nccnc2c1 (centres undefined)	inactive
Cc1cccc(NC(=S)N=Nc2c(O)n(CN3CCOCC3)c3ccccc23)c1C	inactive
C/C(CCC1CC(C)(C)OC1=O)=N\NC(N)=S (centres undefined)	inactive
CC(C)(O)C(=O)NN(C(=O)c1ccccc1)c1ccc2ccccc2c1	inactive
COc1ccc(NC(=O)c2cc3c(-c4ccc(OC)c(OC)c4)nn(C)c3s2)cc1OC	inactive
CC(=O)N(c1ccccc1)C(C)c1nc(C#N)c(C#N)nc1C (centres undefined)	inactive
S=C(N/N=C/c1ccco1)NC1CC2CCC1C2 (centres undefined)	inactive
CCN(CC)CCC(=O)N1c2ccccc2Sc2ccc(NC(=O)OC)cc21	inactive
CN=C(c1ccc(C)cc1)n1c(=S)nc(-c2ccc(C)cc2)n(C)c1=S	inactive
CC(C)C(=O)COc1c2occc2cc2ccc(=O)oc12	inactive
CCNC(=S)N/N=C/c1cccs1	inactive
CCn1nnnc1SCC(=O)Nc1nc2ccc(OC)cc2s1	inactive
Fc1ccccc1NC(=S)Nn1cnnc1	inactive
O=C1NC(c2ccc(-c3ccccc3[N+](=O)[O-])o2)C(C(=O)c2ccc(F)cc2)C(O)(C(F)(F)F)N1 (centres undefined)	inactive
Cc1ccccc1NS(=O)(=O)c1ccc2oc(=O)ccc2c1	inactive
CCC(NC(C)C)C(O)c1ccc(O)c2[nH]c(=O)ccc12 (centres undefined)	0.0164 µM (active)
C=CCNC(=S)N/N=C/c1ccc(-c2cc(Cl)ccc2Cl)o1	inactive
COC(=O)N1C(=O)[C@@](c2ccc(OC)cc2)(C(C)C)N1C(=O)OC	inactive
C/C(=N\NC(=S)NCc1ccccc1)c1ccc2ccccc2c1OC(F)F	inactive
Cn1cccc1C(=O)NC(=O)CSc1cccc[n+]1[O-]	inactive

Reference: PubChem BioAssay AID588463 (National Center for Advancing Translational Sciences (NCATS), 2011)
